# Data published in PubChem BioAssay.
# Tested on: PRMT1 (protein arginine N-methyltransferase 1)
# Experiment: PRMT1 binders on small-molecule microarrays, primary screen, biochemical, small-molecule microarray, 635 nm fluorescence (AID 1088);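 further: binding of Prmt1 protein to compounds spotted on small-molecule microarray slides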
# Conditions: small-molecule microarray binding, higher = more signal
row,Structure (SMILES),composite z-score
1,C=CCC(OC(C)=O)[C@@H]1[C@@H](N(Cc2ccc(-c3ccccc3)cc2)C(=O)c2ccc(C)cc2)c2cc(OCCCO)ccc2N1C(=O)c1ccc2ccccc2n1 (stereo not given in full),-0.11
2,COCCOC(=O)N1C(=O)[C@@]2(c3cc(C#CC4=CCCCC4)ccc31)[C@H](c1ccc(OCCO)cc1)N1[C@H](c3ccccc3)[C@H](c3ccccc3)OC(=O)[C@H]1[C@@H]2C(=O)Nc1nc2ccccc2s1,1.55
3,O=[N+]([O-])c1ccc(C[n+]2ccc(CCCO)cc2)o1,0.464
4,C=C(C)[C@@H]1CC=C(C(O)C2C=CC3C(=O)N(Cc4ccccc4)C(=O)C3N2n2cnnc2)CC1 (stereo not given in full),-0.0461
5,CCCNC(=O)[C@@]1(C)c2ccccc2C(=O)N(Cc2cc(F)cc(C(F)(F)F)c2)[C@H]1c1ccc(CO)cc1,0.136
6,CO[C@H]1O[C@H](CO)[C@@H](OC(=O)Nc2cccc(F)c2)[C@H](OC(=O)Nc2ccccc2-c2ccccc2)[C@@H]1OC(=O)Nc1ccccc1-c1ccccc1,1.55
7,CCOC(=O)N1C(c2ccc(OCCCO)cc2)=NC(C(=O)OC)N1C(=O)OCC (stereo not given),1.54
8,COCCCNC(=O)[C@@]1(Cc2ccccc2I)c2ccccc2C(=O)N(Cc2ccccc2)[C@H]1c1ccc(CO)cc1,0.96
9,COc1ccc(C#Cc2ccc3c(c2)[C@]2(C(=O)N3)[C@H](C(=O)N3CCN(c4ncccn4)CC3)[C@H]3C(=O)O[C@H](c4ccccc4)[C@H](c4ccccc4)N3[C@@H]2c2ccc(O)cc2)cc1,1.56
10,CN(C)CCCC[C@@H]1NC(=O)[C@@H]2C[C@H](C(=O)NCc3ccc(F)cc3)[C@H](c3cccc(OCCO)c3)N2C1=O,1.55
